Laboratory results reported in PubChem BioAssay (NCI).
Compounds without any hit were thinned out: in the full panel of roughly 79,000, 15% have a hit. Activity calls are given as the source filed them. Rule as the data show it: active = growth inhibition above about 70%; inactive = the rest.

Experiments:
[1] = NCI Yeast Anticancer Drug Screen. Data for the rad52 strain (AID 147);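 also: 0% = growth of vehicle-treated control cultures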; conditions: S. cerevisiae rad52 mutant growth inhibition, active compounds read high
Method in brief: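 The repair-mutant yeast strain was incubated with compounds, then growth was read and inhibition derived relative to vehicle.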

[2] = NCI Yeast Anticancer Drug Screen. Data for the wt1 strain (AID 149);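 also: 0% = growth of vehicle-treated wt1 cultures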; conditions: S. cerevisiae wt1 strain (SPY 50644) growth inhibition, active compounds read high
Method in brief: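 Measured: growth of wt1 yeast under compound versus vehicle treatment, reported as inhibition.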

[3] = NCI Yeast Anticancer Drug Screen. Data for the rad50EPP+ strain (AID 151);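 also: 0% = growth of vehicle-treated control cultures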; conditions: S. cerevisiae rad50 mutant strain, active compounds read high
Method in brief: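 Vehicle-normalised growth inhibition; rad50EPP+ yeast strain, altered in DNA damage repair, compound-treated.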

[4] = NCI Yeast Anticancer Drug Screen. Data for the mgt1 strain (AID 153); conditions: S. cerevisiae mgt1 mutant growth inhibition, active compounds read high
Method in brief: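 Vehicle-normalized growth inhibition is determined in mgt1 yeast, a strain selected for a defined alteration in DNA repair or cell cycle control.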

[5] = NCI Yeast Anticancer Drug Screen. Data for the rad50 strain (AID 155);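 also: 0% = growth of vehicle-only cultures of the same strain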; conditions: S. cerevisiae rad50 strain growth inhibition, active compounds read high
Method in brief: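 Growth of the mutant yeast was measured after compound exposure and referenced to vehicle-treated cultures.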

[6] = NCI Yeast Anticancer Drug Screen. Data for the mec2-1 strain (AID 157); conditions: S. cerevisiae mec2-1 strain, active compounds read high
Method in brief: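 Mutant yeast (mec2-1) grown with compound; growth inhibition relative to vehicle control reported.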

[7] = NCI Yeast Anticancer Drug Screen. Data for the rad14 strain (AID 159);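 also: 0% = growth of vehicle-treated control cultures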; conditions: S. cerevisiae rad14 strain growth inhibition, active compounds read high
Method in brief: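 Here, inhibition of yeast growth was measured after compound exposure, using a strain with a genetic defect in DNA damage repair and vehicle-treated cultures as the reference.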

[8] = NCI Yeast Anticancer Drug Screen. Data for the sgs1 mgt1 strain (AID 161);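 also: 0% = growth of cultures given vehicle only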; conditions: S. cerevisiae sgs1 mgt1 strain, active compounds read high
Method in brief: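 Percent growth inhibition was derived by comparing compound-exposed mutant yeast with vehicle-exposed cultures. The strain carries alterations in DNA damage repair.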

[9] = NCI Yeast Anticancer Drug Screen. Data for the CLN2oe strain (AID 163);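 also: 0% = growth of vehicle-only control cultures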; conditions: S. cerevisiae CLN2oe strain, active compounds read high
Method in brief: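 Compounds are applied to yeast harbouring a defined cell-cycle control change; reduced growth compared with vehicle-treated controls gives the value.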

[10] = NCI Yeast Anticancer Drug Screen. Data for the cln2 rad14 strain (AID 165);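 also: 0% = growth equal to vehicle treated cultures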; conditions: S. cerevisiae cln2 rad14 strain, active compounds read high
Method in brief: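 Readout is yeast growth inhibition versus vehicle-treated controls, using a strain with cln2 and rad14 alterations exposed to compound.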

[11] = NCI Yeast Anticancer Drug Screen. Data for the bub3 strain (AID 167); conditions: S. cerevisiae bub3 mutant strain, active compounds read high
Method in brief: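 Whole-cell yeast assay. The mutant strain was incubated with compounds, and growth inhibition was determined by comparison with vehicle-treated cells.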

[12] = NCI Yeast Anticancer Drug Screen. Data for the wt2 strain (AID 169);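 also: 0% = growth of vehicle-treated yeast cultures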; conditions: S. cerevisiae wt2 strain growth inhibition, active compounds read high
Method in brief: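 Against vehicle-treated controls, the growth of yeast exposed to each compound was compared, and the inhibition was recorded.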

[13] = NCI Yeast Anticancer Drug Screen. Data for the mlh1 strain (AID 171);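 also: 0% = growth of vehicle-treated control cultures of the same strain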; conditions: S. cerevisiae mlh1 strain growth inhibition, active compounds read high
Method in brief: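 Measured: yeast growth. Reference: vehicle-treated controls. Organism: strain with a defined alteration affecting DNA damage repair or cell cycle control, treated with compound.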

[14] = NCI Yeast Anticancer Drug Screen. Data for the sgs1 strain (AID 173);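 also: 0% = growth of vehicle-only control cultures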; conditions: S. cerevisiae sgs1 mutant, active compounds read high
Method in brief: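 Each compound was added to cultures of the altered yeast strain. Growth was recorded, and inhibition was derived by comparison with vehicle controls.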

[15] = NCI Yeast Anticancer Drug Screen. Data for the mlh1 rad18 strain (AID 175); conditions: S. cerevisiae mlh1 rad18 strain growth inhibition, active compounds read high
Method in brief: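 Genetically defined yeast (DNA repair-deficient) exposed to compounds; growth inhibition determined relative to vehicle.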

[16] = NCI Yeast Anticancer Drug Screen. Data for the rad18 strain (AID 177); conditions: S. cerevisiae rad18 mutant growth inhibition, active compounds read high
Method in brief: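 Vehicle-treated cultures served as the baseline for scoring compound-induced growth inhibition in DNA-repair-mutant yeast.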

[17] = at 5.0 µM (retest, dose inferred, filed as 0.5)
[18] = at 50.0 µM (retest, dose inferred, filed as 5.0)

Measured: growth inhibition

C(=N/NC1=NCCN1)/c1c2ccccc2c(/C=N\NC2=NCCN2)c2ccccc12
active: [1]; at 1.2 µM 70% | [1]; at 3.7 µM 86% | [1]; at 11.0 µM 94% | [1]; at 33.0 µM 94% | [1]; at 100.0 µM 96% | [2]; at 100.0 µM 86% | [3]; at 11.0 µM 81% | [3]; at 33.0 µM 92% | [3]; at 100.0 µM 94% | [4]; at 100.0 µM 90% | [5]; at 3.7 µM 85% | [5]; [17] 74% | [5]; at 11.0 µM 93% | [5]; at 33.0 µM 94% | [5]; [18] 88% | [5]; at 50.0 µM 82.2% | [5]; at 100.0 µM 94% | [6]; at 33.0 µM 81% | [6]; [18] 80% | [6]; at 50.0 µM 83.6% | [6]; at 100.0 µM 90% | [7]; at 100.0 µM 89% | [8]; [18] 90% | [8]; at 50.0 µM 85.2% | [9]; at 100.0 µM 84% | [11]; [18] 83% | [11]; at 50.0 µM 79.7% | [11]; at 100.0 µM 88% | [12]; at 33.0 µM 79% | [12]; at 100.0 µM 86% | [13]; at 33.0 µM 73% | [13]; at 100.0 µM 90% | [14]; at 33.0 µM 81% | [14]; at 100.0 µM 92% | [15]; [18] 83% | [16]; at 33.0 µM 78% | [16]; at 100.0 µM 92%
inactive: [2]; at 1.2 µM -4% | [2]; at 3.7 µM 9% | [2]; at 11.0 µM 9% | [2]; at 33.0 µM 52% | [3]; at 1.2 µM 6% | [3]; at 3.7 µM 33% | [4]; at 1.2 µM -8% | [4]; at 3.7 µM -6% | [4]; at 11.0 µM 4% | [4]; at 33.0 µM 64% | [5]; at 1.2 µM 63% | [6]; at 1.2 µM 6% | [6]; at 3.7 µM 1% | [6]; [17] -13% | [6]; at 11.0 µM 20% | [7]; at 1.2 µM -9% | [7]; at 3.7 µM -25% | [7]; at 11.0 µM -3% | [7]; at 33.0 µM 67% | [8]; [17] -7% | [9]; at 1.2 µM -2% | [9]; at 3.7 µM -12% | [9]; at 11.0 µM 13% | [9]; at 33.0 µM 58% | [10]; [17] 7% | [10]; [18] 56% | [10]; at 50.0 µM 62.5% | [11]; at 1.2 µM -17% | [11]; at 3.7 µM -21% | [11]; [17] -35% | [11]; at 11.0 µM -17% | [11]; at 33.0 µM 58% | [12]; at 1.2 µM -4% | [12]; at 3.7 µM -6% | [12]; at 11.0 µM 11% | [13]; at 1.2 µM 11% | [13]; at 3.7 µM 16% | [13]; at 11.0 µM 21% | [14]; at 1.2 µM 0% | [14]; at 3.7 µM 8% | [14]; at 11.0 µM 22% | [15]; [17] -14% | [16]; at 1.2 µM -3% | [16]; at 3.7 µM -6% | [16]; at 11.0 µM 4%
